This excerpt belongs to a sample that is enriched for hits.
NS1 inh = inhibitors of influenza NS1 protein function. Potency, µM (titrated, usually from 46.1 µM), for inactives: top-dose activity, positive = more growth. 0.4% of 270,000 active; calls by dose curve; note: actives are rising curves; nearly all actives have a fitted effect of over 50% in size
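In this qHTS, NS1 from influenza A is expressed in budding yeast, where it slows growth. Cells are switched from glucose to 2% galactose medium (pH 6.0, -URA), treated with compound, and growth recovery is read at OD600.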
Cruzain Triton = inhibitors of Trypanosoma cruzi cruzain with detergent. purified cruzain, Z-FR-AMC fluorescence, 0.01% Triton. P25779. 0.43% of 200,000 active. AID 1478. Potency, µM, for the others: max response, negative = inhibition, actives largely listed as inhibitors;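 note: plate controls were neutral wells for no effect and buffer without enzyme for full effect; nearly all actives have a fitted effect of over 40% in size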
Target sequence (P25779 123-467 limits assumed): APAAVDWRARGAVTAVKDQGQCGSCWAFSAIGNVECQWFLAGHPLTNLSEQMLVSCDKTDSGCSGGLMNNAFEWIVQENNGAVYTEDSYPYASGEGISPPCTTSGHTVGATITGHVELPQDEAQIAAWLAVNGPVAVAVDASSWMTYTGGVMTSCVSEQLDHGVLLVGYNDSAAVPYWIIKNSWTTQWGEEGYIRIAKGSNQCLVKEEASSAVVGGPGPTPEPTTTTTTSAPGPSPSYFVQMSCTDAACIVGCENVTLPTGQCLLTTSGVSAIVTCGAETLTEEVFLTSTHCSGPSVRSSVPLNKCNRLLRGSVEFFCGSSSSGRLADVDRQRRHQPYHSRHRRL
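Purified cruzain (1.5 nM final) was preincubated with compounds for 15 min at room temperature in 100 mM sodium acetate pH 5.5, 5 mM DTT, 0.01% Triton X-100. Reaction started with 2 uM Z-FR-AMC; AMC fluorescence change over 60 s gave activity.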
Cruzain noTriton = cruzain (T. cruzi) inhibition without detergent; P25779; purified cruzain, Z-FR-AMC fluorescence, no detergent; Potency, µM, for the others: max response, negative = inhibition, usual class: inhibitors; 2.3% of 200,000 active; AID 1476;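 note: plate controls were enzyme without inhibitor for no effect and buffer without enzyme for full effect; nearly all actives have a fitted effect of over 40% in size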
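Purified cruzain at 1.5 nM, pre-incubated 15 min with compound at room temperature in 100 mM sodium acetate pH 5.5, 5 mM DTT, 0.00005% Triton X-100. Reaction started with 2 uM Z-FR-AMC; AMC fluorescence increase over 60 s gives rate.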
* = called active by the depositor; ? = inconclusive; nt = not tested or not shown. Unless noted, calls come from the whole dose curve; as a rule, active = well fitted curve in the direction sought with a large enough effect; inconclusive = small, poorly fitted or top-dose-only effect, or another doubt; inactive = no such curve, though single readings can be large; an effect the other way counts as inactive or inconclusive. Potency is the fitted concentration of half-maximal effect.

SMILES	NS1 inh	Cruzain Triton	Cruzain noTriton
CCOc1ccc(NC(=O)Cn2ccn3nc(-c4ccc(OC)c(OC)c4)cc3c2=O)cc1	nt	1%	-3%
CCc1cccc(CC)c1NC(=O)COC(=O)c1cccc(S(=O)(=O)N2CCc3ccccc3C2)c1	3%	-6%	2%
COc1cccc(NC(=O)Cn2c(=O)c3cccn3c3ccc(F)cc32)c1	nt	-10%	18%
CCOc1ccccc1-n1c(SCC(=O)Nc2ccc(CC)cc2)nc2n[nH]c(C)c2c1=N	10%	1%	6.3µM*
ClCc1ccccc1	nt	7%	9%
COC(=O)C(Cc1ccccc1)NC(=O)C(CC(C)C)NC(=O)OC(C)(C)C (stereo not given)	-19%	16µM*	32µM*
COC1=CC(=O)C(O)=C/C1=C\C=C\c1ccccc1	nt	-13%	-9%
Clc1ccc(CN2CCC(Cc3ccccc3)CC2)cc1	0%	0%	4%
C/C(=N\Nc1nc(C)cc(-c2ccccc2)n1)c1ccccc1	5%	nt	nt
C=CCC(C)(O)c1cccc(Br)c1 (stereo not given)	nt	1%	14%
COC(=O)C1=C(C)N(CC2CC2)C(=O)N[C@H]1CCc1ccccc1	nt	1%	-14%
C=CCn1c(SCc2nc3sc4c(c3c(=O)[nH]2)CCCC4)nc2ccccc2c1=O	14%	-1%	13µM*
COc1ccccc1-c1cc(-c2ccc(C)cc2)nc(SCc2nnc(-c3ccccc3)o2)c1C#N	-9%	0%	4µM*
Cc1no[n+]([O-])c1COc1ccc(/C=C2\NC(=S)NC2=O)cc1	5%	-7%	32µM*
CC(=O)c1ccccc1[N+](=O)[O-]	nt	1%	-3%
COC(=O)CN1C(=O)CSc2ccc(S(=O)(=O)Nc3c(C)cc(C)cc3C)cc21	nt	-6%	15%
c1ccc(C2=NNC(c3ccco3)=Nc3ccccc32)cc1	14%	nt	nt
O=c1cc2nc(-c3cccs3)nc(SCCOc3ccc(Cl)cc3)n2[nH]1	nt	4%	-3%
Cc1cc(C)c2cc3c(N)c(C(=O)Nc4c(C)[nH]c(=O)[nH]c4=O)sc3nc2c1	1.4µM*	-9%	-14%
NC(CSS(=O)(=O)O)=N[C@@H]1C[C@H]2CC[C@@H]1C2	1%	2%	6%
Cc1cccc(Nc2nnc(C)c(=O)n2N)c1	18%	1%	0%
COc1cccc(OCC(=O)NNC(=O)c2ccc(-c3ccccc3)cc2)c1	13%	1%	25µM*
O=C(O)c1ccc(C(=O)O)c(C(=O)c2ccc(NC(=O)c3ccccc3)cc2)c1	2%	nt	nt
Cc1cc(C)n2nc(CC(=O)NCc3ccccc3Cl)nc2n1	6%	16µM*	8%
COc1ccccc1CNC(=O)c1ccc(-c2nc(CN3CCc4ccccc43)c(C)o2)cc1	nt	-3%	?
SMILES	NS1 inh	Cruzain Triton	Cruzain noTriton
COc1ccc(S(=O)(=O)c2c(Nc3ccc(F)cc3)sc(C(=O)c3ccc4c(c3)OCO4)c2N)cc1	nt	-2%	?
Cc1cc(C)c(C#N)c(SCc2nnc(-c3ccccc3)o2)n1	-34%	-5%	4%
CC(C)Cc1ccc(S(=O)(=O)Nc2cc3c(cc2N2CCOCC2)n(C)c(=O)c(=O)n3C)cc1	nt	-3%	11%
O=C(CSc1nc2ccccc2[nH]1)c1ccc(Cl)s1	3%	-4%	10µM*
Cc1ccc(CNC(=O)c2cnc3c(-c4ccccc4)c(C)nn3c2C)o1	nt	-5%	-6%
CCOc1ccc(-n2ccnc2SCC(=O)Nc2cccc3ccccc23)cc1	nt	-4%	12%
Cc1cc(C(=O)CSc2ccccc2)cc(C)c1O	-7%	nt	nt
O=C(c1ccccc1)c1ccc2nc(-c3ccc(NC(=O)c4ccccc4Br)cc3)[nH]c2c1	-35%	-3%	3%
COc1ccc(OC)c(C(=O)c2ccc(C(=O)Nc3cccc4ccccc34)cc2)c1	12%	-4%	25µM*
CC(=O)c1cccc(OCc2cc(C(=O)NCCC3=CCCCC3)no2)c1	-15%	nt	nt
CCOc1ccc(NC(=O)C2CCN(c3nnc(-n4c(C)ccc4C)s3)CC2)cc1	nt	-4%	28%
Cc1ccc(CNC(=O)c2c(Nc3ccccc3C)sc(C(=O)c3ccc(F)cc3)c2N)cc1	nt	-4%	?
Cc1cc2cc(C#N)c(NCCNC(=S)NCCCN3CCOCC3)nc2cc1C	13%	25µM*	?
CCC(Nc1ccc(-c2nc(-c3cccnc3)no2)cc1[N+](=O)[O-])c1ccccc1 (stereo not given)	nt	-4%	-9%
Cc1cc(/C=C2\SC(=S)NC2=O)c(C)n1C1CC1	-28%	0%	16µM*
C=CCOc1c(Br)cc(/C=N/NC(N)=O)cc1OC	0%	-3%	7%
O=[N+]([O-])c1cccc(-c2ccc(/C=N/n3c(-c4ccccc4)n[nH]c3=S)o2)c1	9%	-4%	16µM*
CC1CCN(CC(=O)NCc2ccco2)CC1	0%	nt	nt
COc1ccccc1OCCSc1nc(-c2ccc(C(C)(C)C)cc2)nc2cc(=O)[nH]n12	nt	-6%	-9%
COc1ccc(S(=O)(=O)N2CCC(C(=O)Nc3ccccc3N3CCCC3)CC2)cc1OC	-23%	nt	nt
O=C1CC(N2C(=O)/C(=C/C=C/c3ccccc3)SC2=S)C(=O)N1c1ccccc1 (stereo not given)	28%	-6%	16µM*
CC(CNC(=O)CCn1c(=O)c2cccn2c2ccc(F)cc21)c1ccccc1 (stereo not given)	7%	-7%	30%
C(=N\Nc1nc2ccccc2[nH]1)/c1c[nH]c2ccccc12	11%	?	16µM*
O=C(NCCC1=CCCCC1)c1ccc2c(c1)N(Cc1ccc(F)cc1)C(=O)c1ccccc1S2(=O)=O	nt	-1%	?
CSc1nncc(/C(C)=N\Nc2ccccc2)n1	-76%	6%	6%
SMILES	NS1 inh	Cruzain Triton	Cruzain noTriton
Cc1ccc2cccc(NC(=O)C(C)Oc3ccc(Cl)cc3Cl)c2n1 (stereo not given)	nt	-2%	2%
COC(=O)[C@@H]1C(O)[C@@H](C(=O)OC)[C@H](C)N(C)[C@@H]1C (stereo not given in full)	3%	3%	4%
Cc1nc(N2CCOCC2)c2nc(-c3ccccc3)n(CC(C)(C)CN(C)C)c2n1	nt	-5%	0%
COc1cc(/C=N/NC(=O)c2ccc(N)cc2)ccc1OC(=O)c1cccc(C)c1	-19%	nt	nt
CCOc1ccc(NC(=O)Cn2c(=O)n(-c3ccccc3)c(=O)c3ccc(C(=O)NCc4ccc5c(c4)OCO5)cc32)cc1	nt	-2%	?
C=CCn1c(=N)c(C(=O)NCCCOC)cc2c(=O)n3ccccc3nc21	-5%	32µM*	25µM*
COc1ccc2[nH]c(C)c(CCN(Cc3cccs3)C(=S)Nc3ccc(F)cc3)c2c1	?	-7%	?
Cc1cc(F)ccc1-n1nnc(C(N)=O)c1C	nt	-2%	10%
Cc1nc(NC(=O)COC(=O)CCS(=O)(=O)c2ccccc2Cl)c(Cl)cc1Cl	-9%	22µM*	-26%
O=C(/C=C/Nc1ccc(S(=O)(=O)Nc2ncccn2)cc1)c1ccc(Cl)c(Cl)c1	5%	-5%	32µM*
Cc1nc(SCC(=O)Nc2c(C)n(C)n(-c3ccccc3)c2=O)nc(C)c1C	5%	9%	-7%
CCOC(=O)c1cc2c(=O)n3ccccc3nc2n(CCCOC)c1=NC(=O)c1ccncc1	6%	nt	nt
Cc1cc(C)cc(NC(=O)Cn2nnc(-c3nc(-c4ccncc4)no3)c2N)c1	nt	-2%	14%
COc1cccc(Nc2ncc3nc(-c4ccccc4)c(=O)n(Cc4cccs4)c3n2)c1	nt	1%	5µM*
CC1CCc2c(sc3ncnc(SCC(=O)Nc4ccc(C(=O)O)cc4)c23)C1 (stereo not given)	5%	nt	nt

High-throughput results deposited in PubChem BioAssay by National Center for Advancing Translational Sciences (NCATS).
